According to PubChem BioAssay:
Values joined by “and” are separate entries in the source; they are usually repeats but may differ in a detail not shown here. Equal entries are not always repeated. Active and inactive are the calls of the source.

Assays:
[1] = test system: PRMT1 (protein arginine N-methyltransferase 1); assay: small molecules binding arginine methyltransferase PRMT1 – biochemical, small-molecule microarray, 635 nm fluorescence, primary screen (AID 1088); details: higher = more signal;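 also: binding of Prmt1 protein to compounds spotted on small-molecule microarray slides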
[2] = growth effects on S. cerevisiae YJM789 – YJM789 clinical isolate, OD600, 24 h, basal, primary screen (AID 1089); details: higher = more signal, called active from +8 up or from −8 down;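 also: growth of clinical yeast isolate S. cerevisiae YJM 789 seeded 1000 cells per well; test concentration not given here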
[3] = S. pombe growth modifiers, basal conditions – strain 972, OD600, 24 h, no modulator, primary screen (AID 1090);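 also: basal condition with compound alone and no growth modifier present; test concentration not given here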; details: S. pombe 972 growth, higher = more signal, called active from +8 up or from −8 down
[4] = budding yeast growth modifiers under rapamycin – strain BY4716, OD600, 96 h, primary screen (AID 1091); also: test concentration not given here; details: S. cerevisiae BY4716 + rapamycin, higher = more signal, called active from +8 up or from −8 down
[5] = target: Torsin-1A-interacting protein 2 (Homo sapiens) (UniProt Q8NFQ8); assay: small molecules binding lysate-expressed LULL1 – cell lysate, human LULL1 lysate, 635/667 nm fluorescence, primary screen (AID 1092); details: small-molecule microarray, hLULL1 lysate binding, 635 nm fluorescence; higher = more signal;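 also: probe is lysate of COS7 cells overexpressing human LULL1; score merges per-feature 667 nm fluorescence with signal-to-noise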
[6] = optical density change of DRC41 E. coli – strain DRC41, OD650, 24 h, E. coli filamentation project, primary screen (AID 1093);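 also: MC1000 strain lacking acrAB efflux and sulA so SOS filamentation is blocked; test concentration not given here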; details: E. coli DRC41 growth, higher = more signal, called active from +8 up or from −8 down
[7] = probe aLefty2 binding to arrayed compounds – biochemical, biotinylated probe, 635/667 nm fluorescence, primary screen (AID 1094); details: small-molecule microarray, higher = more signal;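 also: score merges spot fluorescence near 667 nm with spot signal-to-noise ratio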
[8] = test system: Noggin (protein binding on small-molecule microarray); assay: small molecules binding Noggin protein – biochemical, 635/667 nm fluorescence, primary screen (AID 1095); details: 635 nm fluorescence, higher = more signal;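 also: score merges 667 nm feature fluorescence with signal to noise over triplicate slides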
[9] = target: Neurogenic locus notch homolog protein 3 (Homo sapiens) (UniProt Q9UM47); assay: small molecules binding NOTCH3 protein – biochemical, 635/667 nm fluorescence, primary screen (AID 1096); details: small-molecule microarray, 635 nm fluorescence, higher = more signal
[10] = probe aEGFR binding to arrayed compounds – biochemical, biotinylated probe, 635/667 nm fluorescence, primary screen (AID 1097); details: small-molecule microarray, higher = more signal;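 also: probe is a biotinylated anti-EGFR antibody binding compounds printed on slides; score combines fluorescence near 667 nm and signal to noise of each spot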
[11] = test system: Plasmodium falciparum Sir2 (PF13_0152, Sir2A); assay: Plasmodium falciparum Sir2A binding compounds – biochemical, small-molecule microarray, 635 nm fluorescence, primary screen (AID 1098); details: fluorescence 635 nm, higher = more signal;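 also: score merges spot fluorescence intensity with its signal-to-noise ratio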
[12] = probe aDKK1 binding to arrayed compounds – biochemical, biotinylated probe, 635/667 nm fluorescence, primary screen (AID 1099); details: small-molecule microarray, higher = more signal;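 also: score merges 667nm spot fluorescence with signal to noise across triplicate slides; reference of the scale not given here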
[13] = probe aCHRDL2 binding to arrayed compounds – biochemical, biotinylated probe, 635/667 nm fluorescence, primary screen (AID 1100); details: small-molecule microarray, higher = more signal
[14] = change in splice reporter luminescence, either direction, cell-based, HEK293, spliceosome inhibition project, primary screen (AID 1101); details: HEK293 splicing luciferase reporter, 24 h, higher = more signal, called active from +8 up or from −8 down;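 also: HEK293 cells carrying a splicing-competent luciferase reporter gene; test concentration not given here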
[15] = target: Fibroblast growth factor 10 (Homo sapiens) (UniProt O15520); assay: compounds binding fibroblast growth factor 10 – biochemical, small-molecule microarray, 635 nm fluorescence, primary screen (AID 1102); details: FGF10 binding, fluorescence 635 nm, higher = more signal
[16] = test system: glycogen synthase kinase-3 (GSK3A per assay name; protocol says GSK3B); assay: compounds binding glycogen synthase kinase-3 – biochemical, small-molecule microarray, 635 nm fluorescence, GSK3A, primary screen (AID 1103); details: fluorescence 635 nm, higher = more signal; also: the record names both GSK3A and GSK3B
[17] = target: Epidermal growth factor receptor (Homo sapiens) (UniProt P00533); assay: compounds binding epidermal growth factor receptor – biochemical, small-molecule microarray, 635 nm fluorescence, primary screen (AID 1104); details: EGFR binding, higher = more signal;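 also: score merges 667 nm emission intensity with spot signal to noise over triplicate slides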
[18] = target: Follistatin-related protein 3 (Homo sapiens) (UniProt O95633); assay: compounds binding follistatin-related protein 3 – biochemical, small-molecule microarray, 635 nm fluorescence, primary screen (AID 1105); details: FSTL3 binding, higher = more signal;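 also: score merges emission near 667 nm and signal to noise per printed spot across three slides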
[19] = target: Dickkopf-related protein 1 (Homo sapiens) (UniProt O94907); assay: small molecules binding DKK1 protein – biochemical, small-molecule microarray, 635 nm fluorescence scan, primary screen (AID 1106); details: higher = more signal;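 also: score merges emission near 667 nm with signal to noise over three replicate slides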
[20] = test system: Inhibin beta A chain (activin A); assay: small molecules binding activin A – biochemical, small-molecule microarray, 635 nm fluorescence scan, primary screen (AID 1107); details: INHBA, higher = more signal;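 also: mouse activin A protein probed at 4.33 µg/mL on printed slides; score merges bound-protein fluorescence near 667 nm with spot signal-to-noise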

Sequence of Fibroblast growth factor 10 (Homo sapiens) (O15520 whole entry, looked up): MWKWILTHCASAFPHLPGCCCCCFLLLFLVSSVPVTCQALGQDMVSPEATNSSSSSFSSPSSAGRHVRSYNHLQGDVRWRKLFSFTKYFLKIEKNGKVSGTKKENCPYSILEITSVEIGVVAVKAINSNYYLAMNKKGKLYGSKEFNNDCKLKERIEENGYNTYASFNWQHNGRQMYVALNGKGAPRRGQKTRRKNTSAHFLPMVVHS
Sequence of Neurogenic locus notch homolog protein 3 (Homo sapiens) (Q9UM47 whole entry, looked up): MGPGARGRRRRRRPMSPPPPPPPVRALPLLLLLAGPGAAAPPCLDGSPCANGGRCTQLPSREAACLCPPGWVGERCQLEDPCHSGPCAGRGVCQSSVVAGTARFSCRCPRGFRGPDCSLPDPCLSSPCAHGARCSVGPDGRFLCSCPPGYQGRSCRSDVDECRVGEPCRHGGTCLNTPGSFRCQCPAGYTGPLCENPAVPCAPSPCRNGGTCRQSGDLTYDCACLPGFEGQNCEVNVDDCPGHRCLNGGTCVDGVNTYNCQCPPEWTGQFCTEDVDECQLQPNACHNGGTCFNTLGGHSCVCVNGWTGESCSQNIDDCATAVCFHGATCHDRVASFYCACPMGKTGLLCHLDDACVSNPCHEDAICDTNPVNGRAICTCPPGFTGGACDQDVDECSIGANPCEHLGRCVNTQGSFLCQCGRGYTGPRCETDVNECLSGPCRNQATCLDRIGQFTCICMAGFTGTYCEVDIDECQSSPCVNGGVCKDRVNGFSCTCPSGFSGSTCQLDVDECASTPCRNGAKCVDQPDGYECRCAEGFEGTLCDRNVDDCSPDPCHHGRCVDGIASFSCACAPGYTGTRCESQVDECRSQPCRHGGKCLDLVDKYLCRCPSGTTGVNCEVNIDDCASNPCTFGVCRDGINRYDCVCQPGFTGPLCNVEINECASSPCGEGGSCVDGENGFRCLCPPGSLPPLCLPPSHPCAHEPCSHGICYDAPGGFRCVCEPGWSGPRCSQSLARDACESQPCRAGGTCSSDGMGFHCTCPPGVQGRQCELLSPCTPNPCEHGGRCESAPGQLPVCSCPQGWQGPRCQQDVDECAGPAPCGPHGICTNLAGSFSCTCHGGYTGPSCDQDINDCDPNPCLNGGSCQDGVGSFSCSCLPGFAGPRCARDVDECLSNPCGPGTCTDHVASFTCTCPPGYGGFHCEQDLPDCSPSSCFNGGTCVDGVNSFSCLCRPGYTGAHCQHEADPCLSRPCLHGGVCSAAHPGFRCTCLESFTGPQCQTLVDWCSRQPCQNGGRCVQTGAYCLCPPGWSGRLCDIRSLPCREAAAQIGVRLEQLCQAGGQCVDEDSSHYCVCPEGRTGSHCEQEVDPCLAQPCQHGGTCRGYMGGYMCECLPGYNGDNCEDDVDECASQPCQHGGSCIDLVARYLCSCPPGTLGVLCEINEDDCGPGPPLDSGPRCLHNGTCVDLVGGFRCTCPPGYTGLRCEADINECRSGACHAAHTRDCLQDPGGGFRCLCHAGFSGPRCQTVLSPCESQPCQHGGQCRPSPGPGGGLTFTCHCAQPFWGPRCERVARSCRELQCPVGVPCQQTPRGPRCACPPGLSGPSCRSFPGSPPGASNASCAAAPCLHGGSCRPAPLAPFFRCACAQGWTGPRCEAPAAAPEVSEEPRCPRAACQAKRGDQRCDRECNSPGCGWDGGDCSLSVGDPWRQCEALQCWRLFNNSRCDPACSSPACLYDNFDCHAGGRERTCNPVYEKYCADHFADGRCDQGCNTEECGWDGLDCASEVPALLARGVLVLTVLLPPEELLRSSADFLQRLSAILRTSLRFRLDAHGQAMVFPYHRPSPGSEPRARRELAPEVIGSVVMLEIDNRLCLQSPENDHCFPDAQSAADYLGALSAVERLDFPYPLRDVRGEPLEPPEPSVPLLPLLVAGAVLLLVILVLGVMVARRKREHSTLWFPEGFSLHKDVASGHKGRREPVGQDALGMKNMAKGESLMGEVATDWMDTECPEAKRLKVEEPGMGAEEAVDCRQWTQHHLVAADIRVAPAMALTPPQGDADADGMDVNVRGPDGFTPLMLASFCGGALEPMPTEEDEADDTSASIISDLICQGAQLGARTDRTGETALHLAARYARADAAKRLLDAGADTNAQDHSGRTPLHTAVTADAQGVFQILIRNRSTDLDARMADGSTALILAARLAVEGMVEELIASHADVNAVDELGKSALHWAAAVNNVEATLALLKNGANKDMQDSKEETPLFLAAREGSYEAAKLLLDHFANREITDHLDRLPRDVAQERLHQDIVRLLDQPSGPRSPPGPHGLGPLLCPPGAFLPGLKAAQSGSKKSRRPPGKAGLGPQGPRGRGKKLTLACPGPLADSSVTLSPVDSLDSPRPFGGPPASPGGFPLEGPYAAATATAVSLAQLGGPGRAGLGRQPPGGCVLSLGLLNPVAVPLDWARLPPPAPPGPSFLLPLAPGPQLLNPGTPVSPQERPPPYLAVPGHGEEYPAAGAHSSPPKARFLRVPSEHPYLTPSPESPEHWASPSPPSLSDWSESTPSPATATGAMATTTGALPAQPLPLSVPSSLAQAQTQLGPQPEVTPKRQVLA
Sequence of Torsin-1A-interacting protein 2 (Homo sapiens) (Q8NFQ8 whole entry, looked up): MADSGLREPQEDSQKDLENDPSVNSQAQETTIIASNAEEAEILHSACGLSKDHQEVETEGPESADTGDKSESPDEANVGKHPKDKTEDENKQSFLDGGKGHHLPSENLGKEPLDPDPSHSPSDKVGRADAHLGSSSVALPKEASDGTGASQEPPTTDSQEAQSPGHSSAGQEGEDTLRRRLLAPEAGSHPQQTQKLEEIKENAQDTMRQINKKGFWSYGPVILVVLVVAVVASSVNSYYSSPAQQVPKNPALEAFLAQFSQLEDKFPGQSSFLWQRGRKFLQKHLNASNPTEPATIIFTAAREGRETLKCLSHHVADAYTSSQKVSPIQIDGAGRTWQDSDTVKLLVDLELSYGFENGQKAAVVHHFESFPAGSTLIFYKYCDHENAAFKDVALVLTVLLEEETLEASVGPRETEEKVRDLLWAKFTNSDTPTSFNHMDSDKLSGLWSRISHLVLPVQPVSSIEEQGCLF
Sequence of Dickkopf-related protein 1 (Homo sapiens) (O94907 whole entry, looked up): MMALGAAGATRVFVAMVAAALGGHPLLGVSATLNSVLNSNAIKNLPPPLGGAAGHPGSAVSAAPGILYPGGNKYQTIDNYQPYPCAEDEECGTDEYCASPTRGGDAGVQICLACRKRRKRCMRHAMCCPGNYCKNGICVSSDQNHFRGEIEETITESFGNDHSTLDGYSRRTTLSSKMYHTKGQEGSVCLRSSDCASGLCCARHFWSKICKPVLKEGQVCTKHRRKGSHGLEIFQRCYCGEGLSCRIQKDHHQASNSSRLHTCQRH
Sequence of Epidermal growth factor receptor (Homo sapiens) (P00533 whole entry, looked up): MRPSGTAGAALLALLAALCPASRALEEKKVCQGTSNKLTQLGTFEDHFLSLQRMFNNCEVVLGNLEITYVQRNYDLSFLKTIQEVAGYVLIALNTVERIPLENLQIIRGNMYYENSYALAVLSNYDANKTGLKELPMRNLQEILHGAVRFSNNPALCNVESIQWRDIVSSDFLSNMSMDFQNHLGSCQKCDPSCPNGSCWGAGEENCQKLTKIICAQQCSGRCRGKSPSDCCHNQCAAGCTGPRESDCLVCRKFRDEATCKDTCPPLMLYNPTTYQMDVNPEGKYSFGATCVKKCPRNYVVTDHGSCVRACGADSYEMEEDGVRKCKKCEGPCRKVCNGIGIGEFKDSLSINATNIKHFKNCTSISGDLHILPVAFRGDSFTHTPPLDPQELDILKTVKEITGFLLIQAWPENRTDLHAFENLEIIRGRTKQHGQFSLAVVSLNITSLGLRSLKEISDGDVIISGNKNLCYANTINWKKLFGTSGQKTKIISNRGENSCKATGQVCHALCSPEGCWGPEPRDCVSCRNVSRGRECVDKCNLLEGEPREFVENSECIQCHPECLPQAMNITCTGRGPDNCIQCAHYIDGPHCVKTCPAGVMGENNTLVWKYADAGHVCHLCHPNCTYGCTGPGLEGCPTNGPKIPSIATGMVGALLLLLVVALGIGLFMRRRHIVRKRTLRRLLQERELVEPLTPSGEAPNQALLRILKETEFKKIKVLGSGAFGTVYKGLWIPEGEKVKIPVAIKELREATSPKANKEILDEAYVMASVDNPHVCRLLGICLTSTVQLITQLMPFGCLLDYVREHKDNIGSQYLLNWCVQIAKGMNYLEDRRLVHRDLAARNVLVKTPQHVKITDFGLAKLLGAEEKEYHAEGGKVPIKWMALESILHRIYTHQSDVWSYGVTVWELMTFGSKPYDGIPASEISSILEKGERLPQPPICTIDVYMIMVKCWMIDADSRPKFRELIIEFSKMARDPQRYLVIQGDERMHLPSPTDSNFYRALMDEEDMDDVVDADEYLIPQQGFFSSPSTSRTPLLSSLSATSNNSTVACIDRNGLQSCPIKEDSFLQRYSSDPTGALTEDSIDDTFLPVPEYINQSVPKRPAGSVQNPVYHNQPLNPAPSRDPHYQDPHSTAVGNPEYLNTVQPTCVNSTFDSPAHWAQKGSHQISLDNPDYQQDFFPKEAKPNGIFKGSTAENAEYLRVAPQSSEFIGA
Sequence of Follistatin-related protein 3 (Homo sapiens) (O95633 whole entry, looked up): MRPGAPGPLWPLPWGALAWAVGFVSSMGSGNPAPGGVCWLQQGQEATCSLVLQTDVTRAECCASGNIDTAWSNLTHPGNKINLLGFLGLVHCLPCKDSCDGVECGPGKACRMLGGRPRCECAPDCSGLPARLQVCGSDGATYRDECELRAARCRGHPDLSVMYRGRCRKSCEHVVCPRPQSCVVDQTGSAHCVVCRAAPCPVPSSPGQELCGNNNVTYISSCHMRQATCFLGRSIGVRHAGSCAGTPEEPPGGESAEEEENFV

Structure (SMILES) | composite z-score [1] | z-score [2] | z-score [3] | z-score [4] | composite z-score [5] | z-score [6] | composite z-score [7] | composite z-score [8] | composite z-score [9] | composite z-score [10] | composite z-score [11] | composite z-score [12] | composite z-score [13] | z-score [14] | composite z-score [15] | composite z-score [16] | composite z-score [17] | composite z-score [18] | composite z-score [19] | composite z-score [20]
CC(CO)N1C(=O)[C@@H]2C3C(=O)OCCC=C[C@H]3OC23C=CCN(CCN2CCOCC2)C(=O)[C@@H]13 (stereo not given in full) | -0.353 and 1.34 | 0.517 (inactive) and -1.32 (inactive) | -0.0581 (inactive) and -1.22 (inactive) | 0.565 (inactive) and -0.233 (inactive) | -0.634 and 3.22 | -0.381 (inactive) and -0.16 (inactive) | -0.186 and 0.166 | -0.0409 and 0.0947 | 0.331 and 0.465 | -0.207 and -0.0046 | 0.53 and 0.55 | -0.278 and 0.0598 | -0.389 and 0.466 | 0.388 (inactive) and -0.153 (inactive) | -0.131 and -0.0694 | -0.496 and 0.65 | -0.51 and -0.235 | -0.0214 and -0.166 | 0.0325 and -0.442 | 0.621 and 1.59
CC(C)OC(=O)C=C1C[C@@H](c2cccc(C(F)(F)F)c2)O[C@@H](c2cccc(C(F)(F)F)c2)O1 | 0.97 and 1.25 | 0.104 (inactive) and -0.425 (inactive) | 0.63 (inactive) and 0.404 (inactive) | 0.938 (inactive) and 1.23 (inactive) | 2.98 and 2.18 | -0.889 (inactive) and -1.05 (inactive) | -0.143 and -0.177 | -0.696 and -1.07 | -0.534 and -0.875 | -0.254 and -0.243 | 0.937 and 1.55 | 0.326 and -0.186 | 0.605 and -0.185 | 1.12 (inactive) and -1.24 (inactive) | -0.135 and -0.527 | 0.335 and 0.267 | -1.14 and -1.45 | -0.815 and -1.39 | -0.49 and -0.776 | -0.347 and -0.587
O=C1C[C@]2(c3ccc([N+](=O)[O-])cc3)C(=O)N(Cc3ccccc3)c3cc(CO)ccc3[C@H]2N1C1CCCCC1 | 1.33 and 0.39 | -0.754 (inactive) and -0.363 (inactive) | 0.31 (inactive) and -0.838 (inactive) | -1.02 (inactive) and 3.78 (inactive) | 2.21 and 1.14 | 0.245 (inactive) and 0.545 (inactive) | -0.21 and 0.668 | 0.469 and 0.225 | 0.219 and 0.161 | -0.0828 and 0.805 | -0.179 and 0.678 | -0.153 and 1.26 | -0.0948 and 0.78 | 0.0261 (inactive) and -0.478 (inactive) | -0.225 and 0.994 | 1.11 and -0.148 | 0.079 and 0.291 | 0.413 and -0.017 | -0.0921 and 0.434 | 0.4 and 0.359
C#CCN1C(/C=C/c2ccccc2)C(=O)OC[C@H]1c1ccccc1 (stereo not given in full) | -0.0815 and 0.365 | -3.12 (inactive) and -0.539 (inactive) | -7.61 (inactive) and -3.7 (inactive) | -3.5 (inactive) and -1.57 (inactive) | 0.447 and 2.09 | 1.07 (inactive) and 0.53 (inactive) | -0.0766 and -0.215 | 0.899 and 0.231 | 0.719 and 0.768 | -0.0304 and -0.0311 | 0.025 and 1.16 | -0.23 and -0.207 | -0.688 and -0.55 | -2.64 (inactive) and -0.366 (inactive) | 0.33 and 0.0389 | 0.658 and 0.0786 | 0.62 and 0.18 | 0.755 and 0.747 | 0.69 and 0.375 | 0.902 and 0.0774
C=C[C@@H](C)[C@@H](O)c1ccc(OCCO)cc1 | -0.851 and 0.0376 | 0.0436 (inactive) and -2.75 (inactive) | 0.162 (inactive) and -0.815 (inactive) | -0.607 (inactive) and 0.262 (inactive) | -1.11 and -0.508 | -0.0921 (inactive) and 1.12 (inactive) | 0.0893 and 0.2 | -1.72 and -1.7 | -0.574 and -0.377 | -0.397 and -0.374 | 0.886 and 1.38 | -0.265 and -0.238 | 1.09 and 0.349 | 0.26 (inactive) and -1.46 (inactive) | -1.75 and -1.12 | -0.736 and -0.659 | -2.13 and -2.11 | -1.25 and -1.05 | -2.51 and -1.8 | -3.81 and -0.988
C=CCN1C(=O)[C@]2(O[C@H](CCn3cc(CCO)nn3)[C@@H]([Si](C)(C)c3ccc(OC)cc3)[C@@H]2C)c2cc(N3C(=O)c4cccc5cccc3c45)ccc21 | 1.27 and 1.46 | 1.25 (inactive) and 0.648 (inactive) | 1.82 (inactive) and 1.64 (inactive) | 36.8 (active) and 36.6 (active) | 1.73 and 1.57 | 1.43 (inactive) and 0.793 (inactive) | -0.166 and -0.177 | 0.708 and 0.778 | 0.644 and 0.979 | -0.0828 and -0.238 | 0.306 and 1.07 | -0.206 and -0.233 | -0.106 and -0.142 | -4 (inactive) and -3.52 (inactive) | 0.726 and 1.05 | 0.26 and 0.521 | -0.0684 and -0.247 | 0.228 and 0.181 | -0.0095 and -0.0589 | 0.538 and 0.516
C=CCN(C(=O)C(c1cccs1)N(C(=O)/C=C\C(=O)O)c1c(Cl)cccc1CO)c1ccc(OC)cc1 (stereo not given) | -0.517 and -1.02 | -0.521 (inactive) and 0.247 (inactive) | -1.88 (inactive) and -0.83 (inactive) | -1.51 (inactive) and -0.982 (inactive) | 3.16 and 0.422 | 1.67 (inactive) and -0.311 (inactive) | 0.018 and 0.522 | -3.84 and -2.48 | -1.02 and -1.39 | -0.238 and -0.121 | 1.67 and 0.504 | 0.218 and 1.01 | 1.24 and 1.27 | -1.13 (inactive) and -0.482 (inactive) | -1.5 and -1.19 | -0.625 and -0.907 | -2.29 and -1.02 | -2.23 and -1.78 | -4.06 and -2.06 | -0.828 and -0.09
COC(=O)[C@@]1(Cc2ccccc2)[C@H]2c3cc(C(=O)N(C)C)n(Cc4ccc(C)c(F)c4F)c3C[C@H]2CN1C(=O)c1ccccc1 | -0.325 and 1.23 | -0.542 (inactive) and -0.0959 (inactive) | -0.991 (inactive) and 1.01 (inactive) | -0.447 (inactive) and 1.48 (inactive) | 3.44 and 3.67 | -0.359 (inactive) and -0.543 (inactive) | 0.378 and 0.513 | -0.566 and 0.645 | 0.636 and 1.06 | 0.168 and 0.646 | 1.07 and 0.37 | 1.39 and 0.861 | 1.31 and 1.05 | -2.38 (inactive) and -2.61 (inactive) | 0.365 and 1.01 | 0.22 and 1.32 | -0.542 and 0.652 | -0.0958 and 1.42 | -1.07 and 0.472 | 0.885 and 1.09
